NOD2-RIPK2 inh: blocks binding of human NOD2 to RIPK2; 360,000 tested, 0.38% active; CHO BLA complementation NOD2-RIPK2, CCF4 ratio; AID 624267; inhibition, % at 4.98 µM; in the data active = inhibition above about 21%;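 note: 0% = vehicle only and 100% = reference blocker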
Target sequence (O43353 whole entry, looked up): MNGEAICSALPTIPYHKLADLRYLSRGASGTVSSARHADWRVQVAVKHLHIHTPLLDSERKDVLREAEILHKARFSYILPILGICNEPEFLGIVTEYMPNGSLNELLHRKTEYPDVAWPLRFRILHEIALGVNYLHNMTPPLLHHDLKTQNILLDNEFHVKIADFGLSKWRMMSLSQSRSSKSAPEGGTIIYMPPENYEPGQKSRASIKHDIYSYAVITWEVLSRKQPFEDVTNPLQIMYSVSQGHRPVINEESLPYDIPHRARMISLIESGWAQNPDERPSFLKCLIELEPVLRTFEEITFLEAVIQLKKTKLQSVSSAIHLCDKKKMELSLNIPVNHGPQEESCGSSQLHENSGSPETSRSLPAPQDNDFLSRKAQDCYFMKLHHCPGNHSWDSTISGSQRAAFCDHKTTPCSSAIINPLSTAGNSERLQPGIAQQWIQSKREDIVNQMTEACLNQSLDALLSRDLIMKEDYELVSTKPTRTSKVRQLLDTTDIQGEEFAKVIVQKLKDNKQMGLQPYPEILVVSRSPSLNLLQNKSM
TLR9-MyD88 inh: inhibitors of human TLR9-MyD88 binding; 340,000 tested, 0.21% active; inhibition, % at 4.98 µM; CHO BLA complementation TLR9-MyD88, CCF4 FRET ratio; Q9NR96+Q99836;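 active = inhibition above the mean over all tested compounds plus 3 SD, cut at about 21% in these data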;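 note: 0% = DMSO only wells and 100% = clavulanate BLA inhibitor control wells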
IDE act: activators of human insulin-degrading enzyme in cells; P14735; HEK cells, FAbeta-B cleavage, fluorescence polarization; 0% vehicle, 100% cell-free pure enzyme wells; activation, % at 5.96 µM; 340,000 tested, 0.073% active; AID 493087;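 active = activation above the mean of all tested compounds plus 3 SD, set per screening campaign, cut at about 17% in these data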
IDE inh: inhibitors of human insulin-degrading enzyme in cells; P14735; HEK cells, FAbetaB cleavage, fluorescence polarization; inhibition, % at 5.59 µM; 320,000 tested, 0.41% active;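 active = percent inhibition above the average of all tested compounds plus 3 SD, set per screening campaign, cut at about 16% in these data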;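 note: IDE supplied by intact live HEK cells; FP after avidin binding of uncleaved biotin substrate so inhibition keeps polarization high; 0% = DMSO wells and 100% = 60 µM reference IDE inhibitor Ii1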
TLR4-MyD88 BLA: TLR4-MyD88 interaction inhibition in cells; HeLa CL3-4 TLR4/MyD88 BLA complementation, FRET ratio; O00206+Q99836; inhibition, % at 8.4 µM; 200,000 tested, 0.18% active; AID 861; in the data active = inhibition above about 25%;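 note: 0% = vehicle and 100% = reference inhibitor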
TLR4-MyD88 conf: TLR4-MyD88 interaction inhibition confirmed. AID 941. shares compounds with TLR4-MyD88 BLA. HeLa CL3-4 BLA complementation, CCF4 FRET ratio. inhibition, % at 8.4 µM. 350 tested, 50% active;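 active = mean inhibition across three repeat runs above about 25% carried over from the earlier screen, limit read from the data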;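 note: plate controls were DMSO only for no effect and clavulanic acid blocking BLA at full dose for full effect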
BLA inh HeLa: inhibits beta-lactamase activity, counter-screen to TLR4-MyD88 binding inhibitors; shares compounds with TLR4-MyD88 BLA; 350 tested, 63% active; HeLa BLA reporter, CCF4 FRET ratio; AID 1237; inhibition, % at 8.4 µM;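 active = mean inhibition over three repeats above about 26% taken from the earlier screen, limit read from the data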;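 note: HeLa cells stably expressing beta-lactamase reporter as counterscreen for TLR4-MyD88 inhibitors; 0% = DMSO and 100% = clavulanic acid full inhibition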
IDE cell inh cf: cellular human IDE inhibition, confirmation; inhibition, % at 5.59 µM; AID 435028; shares compounds with IDE inh; HEK cells, FAbetaB cleavage, fluorescence polarization; 1,200 tested, 51% active;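 active = mean inhibition across triplicate wells above the cutoff set by the earlier primary insulin-degrading enzyme screen, cut at about 16% in these data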;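 note: 0% = DMSO wells and 100% = 60 µM reference IDE inhibitor Ii1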
HEK cytotox: kills HEK cells in IDE inhibitor counter-screen; inhibition, % at 5.59 µM; 1,200 tested, 28% active; HEK293 cytotoxicity, ATP luminescence; shares compounds with IDE inh; AID 449730; in the data active = inhibition above about 22%;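 note: 0% = vehicle wells and 100% = reference cytotoxic drug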
TLR9-MyD88 cf: TLR9-MyD88 interaction inhibition, confirmation; shares compounds with TLR9-MyD88 inh; CHO TLR9/MyD88 BLA complementation, CCF4 FRET ratio; inhibition, % at 4.98 µM; 680 tested, 51% active; AID 540250;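 active = mean inhibition across three repeats above about 21% taken from the earlier screen, limit read from the data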;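 note: blue over green emission ratio reports constitutive TLR9 MyD88 association via BLA complementation; 0% = DMSO vehicle wells and 100% = clavulanate BLA inhibitor wells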
BLA counter-1: beta-lactamase reporter inhibition, counter-screen artifact | AID 540251 | shares compounds with TLR9-MyD88 inh | 680 tested, 7% active | CHO-BLA cells, CCF4 FRET ratio, BLA reporter | inhibition, % at 4.98 µM;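 active = mean inhibition above a 50% cutoff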;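 note: counterscreen of TLR9-MyD88 hits on CMV-driven BLA in CHO-K1 cells; 0% = DMSO alone and 100% = clavulanate blocking BLA; higher means less blue over green ratio so more BLA blockade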
TLR9 CHO cytotox: counter-screen for TLR9-MyD88 inhibitors: cytotoxicity in CHO cells; shares compounds with TLR9-MyD88 inh; luminescence; inhibition, % at 4.98 µM; 680 tested, 39% active; AID 588336; in the data active = inhibition above about 11%
NOD2 RIPK2 conf: NOD2-RIPK2 interaction inhibition confirmed; CHO cells, NOD2-RIPK2 BLA complementation, CCF4 FRET; inhibition, % at 4.98 µM; 1,200 tested, 70% active; shares compounds with NOD2-RIPK2 inh;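 active = mean inhibition across replicates above a set limit taken from the earlier primary screen, cut at about 21% in these data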;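 note: 0% = DMSO-only wells and the high end = clavulanate BLA-blocked wells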
BLA counter-2: NOD2-RIPK2 counterscreen BLA reporter activity; 1,200 tested, 57% active; CHO BLA reporter, CCF4 FRET ratio; inhibition, % at 4.98 µM; AID 624371; shares compounds with NOD2-RIPK2 inh;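 active = mean inhibition above the low-control mean inhibition plus three low-control SD, cut at about 11% in these data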;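 note: 0% = DMSO only wells and 100% = clavulanate high control wells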
Starred values were filed as active, the others as inactive. This is a sample that favours compounds with a hit; in the whole collection about 0.87% have one here.

For Nc1ccc2c(c1)Cc1cc([N+](=O)[O-])ccc1-2 the results were NOD2-RIPK2 inh 48.7*, TLR9-MyD88 inh 46.3*, IDE act 1.7, IDE inh 6.6, TLR4-MyD88 BLA 45.9*, TLR4-MyD88 conf 38.2*, BLA inh HeLa 66.6*, TLR9-MyD88 cf 30.8*, BLA counter-1 34.0, TLR9 CHO cytotox 10.7*, NOD2 RIPK2 conf 57.8* and BLA counter-2 54.2*.
CCOC(=O)C1=C(CSc2nc(-c3ccccc3)ccc2C#N)OC(N)=C(C#N)C1c1cccnc1 (configuration not stated) was read as NOD2-RIPK2 inh 21.2*, TLR9-MyD88 inh 14.4, IDE act -5.2, IDE inh 6.3, TLR4-MyD88 BLA 26.6*, TLR4-MyD88 conf 6.5, BLA inh HeLa 15.4, NOD2 RIPK2 conf 26.2* and BLA counter-2 36.9*.
`Cc1cccc(N2CCN(CC(=O)Nc3ccc(S(=O)(=O)N4CCOCC4)cc3)CC2)c1C` gave NOD2-RIPK2 inh 4.2, TLR9-MyD88 inh -6.7, IDE act -11.9, IDE inh 19.0*, IDE cell inh cf 8.7 and HEK cytotox 43.0*.
Screening CCOc1cc(/C=C/C(=O)c2ccc(OC)c(CN3CCOCC3)c2)cc(Br)c1O returned NOD2-RIPK2 inh 4.2, TLR9-MyD88 inh 3.0, IDE act -74.5, IDE inh 94.2*, IDE cell inh cf 149.7* and HEK cytotox 22.2*.
For OC(CNCC1CCCO1)COc1ccc(OCC(O)CNCC2CCCO2)cc1 (configuration not stated) the results were NOD2-RIPK2 inh -1.1, TLR9-MyD88 inh -1.4, IDE act 3.3, IDE inh 4.3 and TLR4-MyD88 BLA 7.8.
`Cc1ccc2nc(-c3ccc(SCC(=O)O)nc3)[nH]c2c1` gave NOD2-RIPK2 inh -1.1, TLR9-MyD88 inh 2.5, IDE act 4.5, IDE inh -0.8 and TLR4-MyD88 BLA -8.2.
CC1CC(C)CN(c2ccc(NS(=O)(=O)c3ccccc3)cc2C(=O)O)C1 (configuration not stated) was read as NOD2-RIPK2 inh 2.3, TLR9-MyD88 inh -7.3, IDE act -1.6 and IDE inh -2.4.
CCN1CCc2c(sc(NC(=O)Nc3ccc(Cl)c(Cl)c3)c2C(N)=O)C1 was read as NOD2-RIPK2 inh 40.9*, TLR9-MyD88 inh 48.0*, IDE act -124.0, IDE inh 109.9*, TLR4-MyD88 BLA 35.1*, TLR4-MyD88 conf 37.5*, BLA inh HeLa 60.1*, IDE cell inh cf 58.5*, HEK cytotox 19.5, TLR9-MyD88 cf 14.6, BLA counter-1 9.6, TLR9 CHO cytotox 20.1*, NOD2 RIPK2 conf 24.5* and BLA counter-2 30.0*.
O=C(c1cc2ccccc2cc1O)N1CCN(c2ccc([N+](=O)[O-])cc2)CC1 was read as NOD2-RIPK2 inh 3.2, TLR9-MyD88 inh 2.6, IDE act -4.2 and IDE inh 0.2.
Screening O=C1c2cccc3c([N+](=O)[O-])ccc(c23)C(=O)N1Cc1cccnc1 returned NOD2-RIPK2 inh 78.5*, TLR9-MyD88 inh 65.7*, IDE act -18.2, TLR4-MyD88 BLA 77.3*, TLR4-MyD88 conf 79.0*, BLA inh HeLa 104.0*, TLR9-MyD88 cf 48.6*, BLA counter-1 65.6*, TLR9 CHO cytotox 71.6*, NOD2 RIPK2 conf 84.1* and BLA counter-2 71.4*.
`CCCCN1C(=O)c2cccc3cc(O)cc(c23)C1=O` gave NOD2-RIPK2 inh 1.1, TLR9-MyD88 inh -2.6, IDE act -10.1, IDE inh 20.5*, IDE cell inh cf 27.6* and HEK cytotox 12.1.
`COc1cc(-c2noc(CCCC(=O)Nc3cccnc3)n2)cc(OC)c1OC` gave NOD2-RIPK2 inh 0.3, TLR9-MyD88 inh -4.8, IDE act 5.4, IDE inh 16.2*, IDE cell inh cf 0.1 and HEK cytotox 6.4.
Screening O=C(Nc1ccc(F)cc1F)N1CCN(CCc2ccccc2)CC1 returned NOD2-RIPK2 inh -7.2, TLR9-MyD88 inh -6.0, IDE act 7.3 and IDE inh 4.0.
For CC(C)(C)NC(=O)C(C1CC1)n1c(-c2ccccc2)nc2ccccc21 (configuration not stated) the results were NOD2-RIPK2 inh 2.3.
N#C/C(=C/c1ccc(-c2ccc(S(N)(=O)=O)cc2)o1)c1nc2ccccc2s1 was read as NOD2-RIPK2 inh 38.5*, TLR9-MyD88 inh 47.1*, IDE act -48.0, IDE inh 39.9*, TLR4-MyD88 BLA 46.3*, TLR4-MyD88 conf 46.2*, BLA inh HeLa 75.5*, IDE cell inh cf 77.8*, HEK cytotox 24.4*, TLR9-MyD88 cf 46.2*, BLA counter-1 40.8, TLR9 CHO cytotox 23.7*, NOD2 RIPK2 conf 70.8* and BLA counter-2 70.9*.
